From PubChem
IL1B secr inh = inhibitors of inflammasome signaling (IL-1 beta secretion); actives 4.7% (n = 360,000); activity change, % at 57.5 µM; THP-1 LPS/ATP IL-1B secretion, AlphaLISA, 16 h; hits give low values; in the data active = activity change below about -50%; inconclusive = mostly about -30% to -49%
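THP-1 cells pretreated 1 hr with compounds (up to 57.5 uM final), then stimulated with LPS (250 ng/mL final) plus ATP (1.25 mM final); secreted IL-1B measured by AlphaLISA after 16 hr, decreased signal indicating inhibition.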
HT1080-NT tox = kills 2HG-producing HT-1080-NT fibrosarcoma cells; Potency, µM (titrated, usually from 46.1 µM), for inactives: top-dose activity, negative = less viability, usual class: cytotoxic; actives 1.6% (n = 360,000); HT-1080-NT fibrosarcoma viability, CellTiter-Glo ATP luminescence, 48 h;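 note: NT is the 2HG producing partner of a matched IDH1 knockdown line; potency is the fitted concentration of half-maximal effect; 0% = DMSO-treated cells and -100% = media-only wells without cells; nearly all actives have a fitted effect of over 55% in size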
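Fibrosarcoma NT cells, 750 per well in 5% FBS RPMI, were exposed to compound for 48 hours. Viability: CellTiter-Glo luminescence.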
TDP1 cell noCPT = qHTS for Inhibitors of human tyrosyl-DNA phosphodiesterase 1 (TDP1): qHTS in cells in absence of CPT. DT40 Tdp1-/- hTDP1 cells, no CPT, ATP luminescence, 48 h. Potency, µM (top dose mostly 46.2 µM), inactives show at the highest dose activity change, negative = growth inhibition, hits mostly inhibitors. actives 15% (n = 420,000); note: potency is the fitted concentration of half-maximal effect; nearly all actives have a fitted effect of over 55% in size
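Growth of hTDP1-complemented DT40 Tdp1-knockout cells is measured by ATP luminescence after at least 48 hr compound exposure at 37 °C, with DMSO substituting for the 20 nM CPT used in the parallel screen.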
DT40 TDP1 CPT = growth inhibition of DT40 Tdp1-/-;hTDP1 cells with camptothecin (screen for TDP1 inhibitors). chicken DT40 Tdp1-/-;hTDP1 cells + 20 nM CPT, ATP luminescence, 48 h. Potency, µM (top dose mostly 46.2 µM), without a hit: top-dose activity change, negative = growth inhibition, usual class: inhibitors. actives 12% (n = 420,000); note: potency is the fitted concentration of half-maximal effect; nearly all actives have a fitted effect of over 55% in size
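Cell growth measured by CellTiter-Glo luminescence after a minimum 48 h, 37 C compound exposure with 20 nM CPT in Tdp1-knockout DT40 cells stably expressing hTDP1, seeded 400/well; qHTS titration format.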
HT1080 IDH1KD tx = toxicity to HT-1080 IDH1 knockdown cells (counter line); HT-1080 IDH1 knockdown viability, ATP luminescence, 48 h; AID 686971; actives 2% (n = 360,000); Potency, µM (titrated, usually from 46.1 µM), for the others: at the top dose activity, negative = toxicity, hits mostly cytotoxic;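 note: potency is the fitted concentration of half-maximal effect; 0% = DMSO wells and -100% = cell-free medium wells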
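Knockdown cells (IDH1KD HT-1080) received compounds 2 h after plating at 750 cells/well and were kept 48 h at 37 °C in 5% FBS RPMI. A CellTiter-Glo luminescence read gave % activity for curve fitting.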
Numbers without * were called inactive; ? = inconclusive; . = no result given; [ ] = remark or other dose. Sampled rows, rich in hits. Any-hit rate of the full collection: about 19%. Unless noted, calls come from the whole dose curve; as a rule, active = well fitted curve in the direction sought with a large enough effect; inconclusive = small, poorly fitted or top-dose-only effect, or another doubt; inactive = no such curve, though single readings can be large; an effect the other way counts as inactive or inconclusive. Unless noted, % is set by controls: 0 for no effect and ±100 for the full control effect.

SMILES	IL1B secr inh	HT1080-NT tox	TDP1 cell noCPT	DT40 TDP1 CPT	HT1080 IDH1KD tx
O=C(CCC1CCCC1)Nc1cc(Cl)ccc1N1CCOCC1	-57*	-2%	?	?	-8%
COc1ccc(NC(C)C(=O)N/N=C/c2ccc([N+](=O)[O-])s2)cc1 (stereo unspecified)	-9	-21%	23µM*	16µM*	-4%
Cc1ccc2[nH]cc(C(=O)CN3CCN(C)CC3)c2c1	21	7%	-6%	-22%	2%
O=[N+]([O-])c1cc(Cl)cc(/C=N/NC(=S)Nc2ccc(S(=O)(=O)N3CCOCC3)cc2)c1O	124	?	?	?	3.7µM*
Cc1nn(S(=O)(=O)c2ccc(F)cc2)c(C)c1S(=O)(=O)N1CCCCC1	5	5%	11%	0%	5%
CCN(CC(=O)Nc1ccc(NC(C)=O)cc1)C(=O)c1cc2c(s1)CCCCC2	3	2%	9%	7%	0%
Cc1nc(N2CCN(c3ccccn3)CC2)c2c(C)c(C(=O)Nc3ccccc3F)sc2n1	-9	6%	16µM*	?	11%
CCC(=O)c1ccc(OCc2cn(CC(=O)c3ccc(O)cc3)nn2)cc1	-7	-10%	-4%	-23%	-9%
CCN(CCCNC(=O)C1CCN(C(=O)c2cc3sccc3n2C)CC1)Cc1ccccc1	-14	-7%	4%	-30%	-17%
COc1ccc(Cn2c(C(=O)O)c(CNCc3ccccc3F)c3ccc(OC)cc32)cc1	.	.	16µM*	?	.
Cc1cc(-c2ccc(S(=O)(=O)Nc3ccc(Cl)cc3)cc2)on1	.	.	18µM*	16µM*	.
CCOC(=O)C1(CCCc2ccccc2)CCN(C2CCSCC2)CC1	14	1%	13µM*	16µM*	-6%
COC(=O)c1ccccc1NC(=O)CSc1nc2cccnc2n1C	-22	0%	?	?	-6%
COc1ccccc1OCCOc1ccc(/C=C2/C(=N)N3OC(C)=CC3=NC2=O)cc1OC	27	0%	?	?	0%
O=C(NS(=O)(=O)Oc1ccc(F)c(Cl)c1)OC[C@@H]1CCCN2CCCCC12 (stereo partly specified)	24	4%	3%	7%	5%
Cc1ccc(C)c(NC(=O)c2ccc(CN3CC(=O)N4CCCCC4C3=O)cc2)c1 (stereo unspecified)	.	.	16µM*	16µM*	.
O=C(Nc1ccc(C2CC2(Cl)Cl)cc1)c1ccccc1Br (stereo unspecified)	?	4%	13µM*	18µM*	12%
CC1=C(C(=O)Nc2ccccc2)C(c2cccs2)n2nc(SCc3ccccc3)nc2N1 (stereo unspecified)	.	.	?	-19%	.
Cc1ccc(OCc2nc(-c3ccc(C(=O)N4CCN(c5ccccc5F)CC4)cc3)oc2C)cc1	.	.	-4%	-1%	.
Clc1ccc(-n2cnnn2)cc1	7	-3%	?	8%	-5%
CCCCOc1ccc(C(=O)NCC(=O)NCC(=O)OCC)cc1	20	-11%	?	16µM*	-3%
Cn1c(-c2ccccc2)c(CCO)c2ccccc21	10	-3%	-25%	-15%	-5%
CCN(CC(=O)NCc1ccco1)S(=O)(=O)c1ccc(OC)cc1	-8	6%	0%	-1%	7%
Cc1ccc(C(=O)N/C(=C/c2ccc(-c3cc(C(F)(F)F)ccc3Cl)o2)C(=O)NCc2cccnc2)cc1	?	-17%	23µM*	?	-21%
Cc1ccc(CN2C(=O)CC(c3ccc(Cl)cc3)c3c(C)nn(-c4nc(C)cc(C)n4)c32)cc1 (stereo unspecified)	.	.	21µM*	?	.
SMILES	IL1B secr inh	HT1080-NT tox	TDP1 cell noCPT	DT40 TDP1 CPT	HT1080 IDH1KD tx
c1ccc(-c2[nH]ncc2CN2CCc3ccccc3C2)cc1	-1	-16%	-28%	4%	-19%
COc1cc(/C=N\NC(=O)c2ccc(-c3ccccc3)cc2)cc(OC)c1OC(C)=O	-50*	-4%	-25%	?	-12%
Cc1ccc(-c2nnc(Nc3ccc(O)cc3)c3ccccc23)cc1S(=O)(=O)NCC1CCCO1 (stereo unspecified)	.	.	23µM*	?	.
CC(=O)Nc1ccc(OS(=O)(=O)c2cc(Cl)ccc2C)cc1	27	-4%	15µM*	21µM*	-5%
Cc1ccc2c(CC(=O)NCCc3ccc(S(N)(=O)=O)cc3)coc2c1	-5	10%	9%	-5%	1%
COc1ccc(-c2nn(CCC#N)cc2C(=O)Nc2cccc(C(=O)O)c2)cc1[N+](=O)[O-]	-6	28%	12%	7%	28%
CC(=O)OCC(=O)[C@]1(O)C(OC(C)=O)CC2C3CCC4=CC(=O)C=C[C@@]4(C)[C@]3(F)C(O)C[C@]21C (stereo partly specified)	.	.	-8%	-4%	.
CCSc1nnc(NC(=O)c2ccccn2)s1	21	?	3.2µM*	5µM*	?
Nc1c(-c2ccc(F)c(F)c2)nc2ncccn12	-6	12%	-4%	12%	17%
O=C1OCC2=C1C(c1ccccc1)CC(=O)N2c1ccccc1 (stereo unspecified)	-11	16%	4%	1%	10%
O=C(CN1C(=O)C2C3C=CC(C3)C2C1=O)OCC(=O)c1ccc(Cl)c([N+](=O)[O-])c1 (stereo unspecified)	-78*	3%	?	21µM*	-14%
O=C(COC(=O)c1ccc(Cl)nc1)Nc1cc(S(=O)(=O)N2CCCCC2)ccc1Cl	23	4%	?	18µM*	0%
CC(=O)O[C@H]1[C@H](C)OC=C[C@@H]1OC(C)=O	1	27%	16µM*	?	12%
COc1cccc(Nc2nc(-c3ccccc3O)nc3ccccc23)c1	4	-25%	?	?	-28%
CC1(C(=O)NS(=O)(=O)c2ccc(Cl)cc2)CCN1C(=O)Cc1ccsc1 (stereo unspecified)	17	22%	-14%	-18%	0%
O=C(CBr)c1ccc(Oc2ccc(C(=O)C[n+]3cccc(Br)c3)cc2)cc1	.	.	16µM*	?	.
NC(=O)c1c(N)sc2c1CCCC2	23	14%	6%	-4%	18%
CCOC(=O)C1CCN(C(=O)COC(=O)c2cccc(NS(=O)(=O)c3ccccc3)c2)CC1	-7	-10%	?	?	-7%
